Laboratory results: PubChem BioAssay

Columns and labels:
[1] = system: Botulinum neurotoxin type F light chain protease (Clostridium botulinum); assay: Botulinum neurotoxin type F light chain protease inhibition, multiplex microsphere flow cytometry, validation set (AID 588459); conditions: multiplex microsphere protease substrate cleavage assay, at 10 µM, hits give high values
[2] = molecular target: Botulinum neurotoxin type A (Clostridium botulinum) (UniProt P0DPI0); assay: BoNT/A light chain protease inhibitors, biochemical, multiplex microsphere flow cytometry, validation set (AID 588460); conditions: at 10 µM, hits give high values
Sequence of Botulinum neurotoxin type A (Clostridium botulinum) (P0DPI0 whole entry, looked up): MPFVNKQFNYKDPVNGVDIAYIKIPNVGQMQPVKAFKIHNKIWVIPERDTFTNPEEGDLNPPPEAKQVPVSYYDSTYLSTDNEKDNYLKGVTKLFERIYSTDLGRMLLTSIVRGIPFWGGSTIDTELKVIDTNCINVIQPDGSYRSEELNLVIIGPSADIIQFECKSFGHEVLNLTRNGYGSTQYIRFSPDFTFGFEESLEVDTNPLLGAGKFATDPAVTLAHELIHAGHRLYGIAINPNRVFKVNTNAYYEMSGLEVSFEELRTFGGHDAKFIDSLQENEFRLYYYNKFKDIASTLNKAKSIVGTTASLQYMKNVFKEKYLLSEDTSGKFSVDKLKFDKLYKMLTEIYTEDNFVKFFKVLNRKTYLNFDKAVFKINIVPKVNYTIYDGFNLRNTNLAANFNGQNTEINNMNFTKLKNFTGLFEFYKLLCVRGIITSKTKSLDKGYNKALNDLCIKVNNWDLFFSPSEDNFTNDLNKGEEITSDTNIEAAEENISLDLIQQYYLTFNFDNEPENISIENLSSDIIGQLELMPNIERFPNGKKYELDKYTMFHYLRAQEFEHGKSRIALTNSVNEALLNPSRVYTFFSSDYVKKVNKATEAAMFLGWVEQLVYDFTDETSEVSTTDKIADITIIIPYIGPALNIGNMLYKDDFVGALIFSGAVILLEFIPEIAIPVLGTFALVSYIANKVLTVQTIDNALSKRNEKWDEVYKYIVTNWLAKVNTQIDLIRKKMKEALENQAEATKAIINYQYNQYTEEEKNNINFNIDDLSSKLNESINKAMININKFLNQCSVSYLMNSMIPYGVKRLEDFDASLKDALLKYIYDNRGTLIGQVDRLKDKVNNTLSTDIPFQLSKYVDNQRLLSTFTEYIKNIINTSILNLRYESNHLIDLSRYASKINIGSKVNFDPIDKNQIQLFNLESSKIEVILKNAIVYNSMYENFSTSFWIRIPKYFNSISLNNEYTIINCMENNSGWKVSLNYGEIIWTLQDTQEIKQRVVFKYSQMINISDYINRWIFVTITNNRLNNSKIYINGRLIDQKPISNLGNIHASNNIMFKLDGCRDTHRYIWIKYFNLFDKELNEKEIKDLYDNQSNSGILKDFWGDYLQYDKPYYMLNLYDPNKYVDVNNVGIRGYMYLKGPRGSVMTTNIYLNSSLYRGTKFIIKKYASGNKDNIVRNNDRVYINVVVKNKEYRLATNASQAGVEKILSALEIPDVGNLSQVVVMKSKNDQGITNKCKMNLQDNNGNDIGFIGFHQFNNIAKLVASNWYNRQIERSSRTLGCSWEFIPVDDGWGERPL

[3] = molecular target: Lethal factor (Bacillus anthracis) (UniProt P15917); assay: Lethal factor protease inhibitors, Bacillus anthracis, multiplex microsphere cleavage assay, validation set (AID 588461); conditions: flow cytometry, at 10 µM, hits give high values
Sequence of Lethal factor (Bacillus anthracis) (P15917 whole entry, looked up): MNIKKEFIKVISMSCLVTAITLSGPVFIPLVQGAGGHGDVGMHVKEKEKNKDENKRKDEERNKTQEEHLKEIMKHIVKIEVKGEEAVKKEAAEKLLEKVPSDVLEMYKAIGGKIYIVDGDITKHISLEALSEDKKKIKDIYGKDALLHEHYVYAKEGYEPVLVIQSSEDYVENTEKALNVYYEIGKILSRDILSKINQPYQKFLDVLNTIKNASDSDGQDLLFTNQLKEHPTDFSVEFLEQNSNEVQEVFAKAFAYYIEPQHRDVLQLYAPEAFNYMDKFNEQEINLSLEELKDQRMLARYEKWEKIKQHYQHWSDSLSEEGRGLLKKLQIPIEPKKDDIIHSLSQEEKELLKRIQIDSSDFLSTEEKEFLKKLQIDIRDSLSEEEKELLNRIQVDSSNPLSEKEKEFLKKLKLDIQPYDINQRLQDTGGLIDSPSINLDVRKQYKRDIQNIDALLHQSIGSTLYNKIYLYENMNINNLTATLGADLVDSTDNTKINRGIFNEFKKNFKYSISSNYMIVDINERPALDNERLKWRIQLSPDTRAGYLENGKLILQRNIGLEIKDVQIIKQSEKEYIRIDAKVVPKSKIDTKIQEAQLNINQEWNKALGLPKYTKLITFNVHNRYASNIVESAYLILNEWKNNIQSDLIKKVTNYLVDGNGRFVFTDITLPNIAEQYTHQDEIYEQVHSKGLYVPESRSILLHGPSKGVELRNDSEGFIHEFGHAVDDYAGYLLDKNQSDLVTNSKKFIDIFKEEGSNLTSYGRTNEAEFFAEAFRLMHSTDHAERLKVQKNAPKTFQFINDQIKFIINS

Measured: inhibition

Cc1nc2ccccn2c(=O)c1CCN1CCC(C(=O)c2ccc(F)cc2)CC1
inactive: [1] 1.5% | [2] 0.8% | [3] -0.4%

CC(=O)OC(CC(=O)O)C[N+](C)(C)C (centres undefined)
inactive: [1] 3.4% | [2] 0% | [3] -3.6%

COc1cc2c(cc1NCc1ccc3c(c1)OCO3)oc1ccccc12
inactive: [1] -2.5% | [2] -0.9% | [3] -15.7%

CCCCC/C=C\C[C@H](O)/C=C/c1cccc(C[C@H](O)CCCCO)n1
inactive: [1] 2.3% | [2] 1.9% | [3] -6.2%

C[C@@H]1C[C@H]2[C@@H]3C[C@H](F)C4=CC(=O)C=C[C@]4(C)[C@@]3(F)[C@@H](O)C[C@]2(C)[C@@]1(O)C(=O)COC(=O)C(C)(C)C
inactive: [1] -2.6% | [2] -2.1% | [3] 3.4%

CC1(C)Oc2ccc(C#N)cc2[C@@H](N2CCCC2=O)[C@@H]1O
inactive: [1] 3% | [2] 0.5% | [3] 5.1%

O=C(c1cc2cc(Br)ccc2o1)N1CCCCC1
inactive: [1] 5.3% | [2] -0.6% | [3] 8.5%

COc1ccc([C@H]2[C@H](C(=O)OC(C)(C)C)N3N=Cc4ccccc4C3C23C(=O)c2ccccc2C3=O)cc1OC (some centres undefined)
inactive: [1] -0.2% | [2] 0.5% | [3] -5.5%

OC12CCCCC1C(c1ccc3c(c1)OCO3)N(Cc1cccc(F)c1)CC2 (centres undefined)
inactive: [1] -0.1% | [2] -1.3% | [3] -2.8%

COc1ccccc1C1(CC(=O)N2CCCCC2)CCOC(C(C)C)C1 (centres undefined)
inactive: [1] 1.1% | [2] -0.2% | [3] -3.3%

CCC1CCc2c(sc(NC(=O)c3cccnc3)c2C(N)=O)C1 (centres undefined)
inactive: [1] -4.8% | [2] -2.3% | [3] -6.2%

Cc1ccc(C2CC(c3cccs3)=NN2C(=O)c2ccco2)o1 (centres undefined)
inactive: [1] -0.5% | [2] -0.5% | [3] 1.3%

CCC(C)n1ncn(-c2ccc(N3CCN(c4ccc(OCC5COC(Cn6cncn6)(c6ccc(Cl)cc6Cl)O5)cc4)CC3)cc2)c1=O (centres undefined)
inactive: [1] 2.7% | [2] -0.4% | [3] 4.4%

O=C(O)CCCCCN1C(=O)C(=O)/C(=C(/O)c2ccccc2)C1c1ccccc1 (centres undefined)
inactive: [1] 0.2% | [2] 0.9% | [3] -6.7%

COc1ccc(-c2onc(C)c2-c2ccc(C(=O)OC(C)C)o2)c(O)c1
inactive: [1] 1.1% | [2] 0.9% | [3] 0.9%

O=C(c1cccnc1)N1N=C(C2CC2)CC1(O)C(F)(F)F (centres undefined)
inactive: [1] 2% | [2] 1% | [3] 4.2%

O=C(NCCN1CCOCC1)c1ccc(Cl)cc1
inactive: [1] 2.4% | [2] 1.2% | [3] -2%

CCCCC[C@H](O)/C=C/[C@@H]1[C@@H](C/C=C\CCCC(=O)O)[C@@H](O)C[C@H]1O
inactive: [1] -2.4% | [2] -1.9% | [3] -1.1%
